In the library only some 20% were active in any assay of this set; here they are far more common.
Pf growth 48h = Primary qHTS for delayed death inhibitors of the malarial parasite plastid, 48 hour incubation; P. falciparum luciferase growth in erythrocytes, 48 h; Potency, µM (titrated, usually from 28.7 µM), most hits filed as inhibitors; 310,000 tested, 5.9% active; AID 504832, 2011
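Parasite viability was followed by luminescence of a genomically integrated firefly luciferase. Cultures held 0.1% parasitemia at 2% hematocrit (final), incubated under 5% CO2 at 37 C.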
Shiga toxin inh = A qHTS for Small Molecule Inhibitors of Shiga Toxin. inhibition, % at 38.7 µM. Vero cells, Shiga toxin protein synthesis inhibition reporter. 290,000 tested, 9.2% active; in the data active means inhibition mostly above about 28%, no sharp cut-off; inactive means mostly below about 43%
HCMV antiviral = qHTS Assay for inhibitors of the human cytomegalovirus (HCMV); activity change, negative = inhibition, % at 57.5 µM; 410,000 tested, 4.5% active; AID 1259415, 2018; HFF cells, HCMV-luciferase reporter, 72 h; hits give low values; in the data active means activity change below about -60%; inconclusive means no clear call, values can overlap the other calls; inactive means above about -39%
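Screen run at 2 compound doses on HFFs infected with reporter HCMV, MOI 1 PFU/cell. Luciferase activity from cell lysates at 72 h post infection gave inhibition relative to buffer-only and Salinomycin wells.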
Pf growth 96h = Primary qHTS for delayed death inhibitors of the malarial parasite plastid, 96 hour incubation. P. falciparum luciferase reporter growth, 96 h. Potency, µM (doses to about 28.7 µM), most hits filed as inhibitors. 320,000 tested, 6.9% active. AID 504834, 2011
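Erythrocytes infected with luciferase-expressing P. falciparum were dispensed at 2% hematocrit and 0.05% parasitemia (final), then incubated with compounds 96 hours at 37 C in 5% CO2. Luminescence after detection reagent addition reported growth.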
Cycloheximide cs = Cycloheximide Counterscreen for Small Molecule Inhibitors of Shiga Toxin | cell reporter, cycloheximide protein synthesis inhibition counterscreen | max response, % | 300,000 tested, 12% active; in the data active means max response mostly above about 13%, no sharp cut-off; inactive means mostly below about 14%; further: read at 38.3 µM for the half of the compounds with a filed dose
Of the large screens only hits and unclear results are named; the others gave an inactive call. Unless noted, the call rests on the fitted dose curve; in most records, active means well fitted inhibition curve with a large enough effect; inconclusive means small, poorly fitted or top-dose-only effect, or another doubt; inactive means no such curve, though single readings can be large or run the other way.

Cc1ccc2c(=O)cc(C(=O)Nc3sc4c(c3C(N)=O)CCCC4)oc2c1	none (no result: Pf growth 48h, Shiga toxin inh, Pf growth 96h, Cycloheximide cs)
CN1CCc2c(sc3nc(SCC(=O)N4CCCCC4)n(-c4ccccc4)c(=O)c23)C1	Pf growth 48h 12µM, Pf growth 96h 3.3µM
CC(=O)N1CCN(CC(O)COc2ccc(Br)cc2)CC1 (centres undefined)	Pf growth 96h inconclusive
Cc1nc(SCC#N)c2c(C)c(C)sc2n1	Pf growth 96h 9.28µM
Cn1c2c(c(=O)n(C)c1=O)C(c1ccc(Cl)cc1)C(C#N)=C(N)O2 (centres undefined)	Pf growth 96h inconclusive
COc1ccccc1NC(=O)c1c(C)cc(C)nc1SCC(=O)c1ccc(Cl)cc1	none (no result: Pf growth 48h, Shiga toxin inh, Pf growth 96h, Cycloheximide cs)
C=CCNC(=O)C1CCN(c2ccc(S(=O)(=O)N3CCOCC3)cc2Cl)CC1	Pf growth 48h 9.3µM
O=C(O)c1ccc(-c2ccc(-c3ccccc3)cc2)s1	Cycloheximide cs 23 (no result: HCMV antiviral)
Cc1cccc(-c2nnn3c2nc(NCc2ccc4c(c2)OCO4)c2ccccc23)c1	none (no result: Pf growth 48h, Shiga toxin inh, Pf growth 96h, Cycloheximide cs)
CCc1ccccc1Nc1ncnc2c1cnn2-c1ccc(Cl)cc1	none (no result: Pf growth 48h, Shiga toxin inh, Pf growth 96h, Cycloheximide cs)
COc1cccc(CC(=O)OC(C)C(=O)Nc2ncc(Cl)cc2Cl)c1 (centres undefined)	none (no result: Shiga toxin inh, Cycloheximide cs)
COc1ccc(OCCCC(=O)NC(C)c2ccccc2)cc1 (centres undefined)	Pf growth 96h 9.28µM (no result: Pf growth 48h)
Cc1cccc(C2(c3cccc(C)c3)CC2C(=O)Nc2ccc([N+](=O)[O-])cc2O)c1 (centres undefined)	Pf growth 48h 2.08µM, HCMV antiviral -104.2, Pf growth 96h inconclusive
COc1ccc(-c2cn[nH]c2-c2ccc(OC)cc2O)cc1	Pf growth 48h 9.3µM, HCMV antiviral -65, Pf growth 96h 12µM
Cc1cc(OCC(=O)NCc2ccncc2)c2c(C)c(C)c(=O)oc2c1	Pf growth 48h inconclusive, Pf growth 96h inconclusive
CN(C)C(=O)CSc1nc2ccccc2c(=O)[nH]1	Pf growth 96h inconclusive
CC(C)N(CCCNC(=O)c1ccc(CS(=O)(=O)c2c(Cl)cccc2Cl)o1)Cc1ccccc1	Pf growth 48h inconclusive
Cc1noc(-c2ccc(Cl)cc2)c1C(=O)O/N=C(\N)c1ccc(C(C)(C)C)cc1	Pf growth 48h inconclusive, HCMV antiviral -99.7, Pf growth 96h inconclusive
Cc1ccc(C(=O)Nc2ccc(Cc3ccncc3)cc2)cc1[N+](=O)[O-]	Pf growth 48h inconclusive, Pf growth 96h inconclusive
COc1ccc(NC(=O)Nc2cc(C)ccn2)cc1	none (no result: Pf growth 48h, Shiga toxin inh, Pf growth 96h, Cycloheximide cs)
Cc1ccc(/C=N/NC(=O)Cc2ccc(O)cc2)s1	Pf growth 96h 7.4µM, Cycloheximide cs 27
O=C(Nc1nc2cc3c(cc2s1)OCO3)C1CC1	Shiga toxin inh 81.3, Cycloheximide cs 24.3
Cc1ccc(/C=C/C(=O)NCCCc2ccccc2)cc1	Cycloheximide cs 19
COC(=O)[C@H](Cc1ccccc1)NC(=O)[C@@]1(C)C[C@@H]1[C@@H](NC(=O)OCc1ccccc1)c1ccccc1	Pf growth 48h inconclusive, Pf growth 96h inconclusive
CCN(C(=O)CCN1C(=O)/C(=C/c2ccccc2)SC1=S)C1CCS(=O)(=O)C1 (centres undefined)	Pf growth 48h 13µM, HCMV antiviral -113, Pf growth 96h 7.4µM
O=C(/C=C/c1ccccc1)Nc1ccc2c(c1)C(=O)NC2=O	HCMV antiviral inconclusive, Cycloheximide cs 19
O=C(CCc1c[nH]c2ccccc12)N1CCN(c2ccc(O)cc2)CC1	Pf growth 48h inconclusive, HCMV antiviral -65, Pf growth 96h inconclusive
COc1cc(NC(=O)COCc2cc(-c3ccc4c(c3)OCO4)on2)c(OC)cc1Cl	none (no result: Pf growth 48h, Shiga toxin inh, Pf growth 96h, Cycloheximide cs)
COc1ccccc1Nc1nc(N)nc(-c2oc3ccccc3c2C)n1	none (no result: Pf growth 48h)
CCOc1ccc(NC(=O)c2oc3ccccc3c2NC(=O)C(C)Oc2ccccc2)cc1 (centres undefined)	none (no result: Pf growth 48h, Shiga toxin inh, Pf growth 96h, Cycloheximide cs)
CC(Sc1nncs1)C(=O)Nc1ccc2c(c1)OCO2 (centres undefined)	Cycloheximide cs 11
O=C(CSc1nncs1)Nc1ccc2c(c1)OCO2	Cycloheximide cs 25
O=C(CCN1C(=O)COc2ccccc21)NCCN1CCOCC1	none
CCOC(=O)c1c(C)[nH]c(C(=O)OCC(=O)Nc2sccc2C(N)=O)c1C	Pf growth 48h 4.7µM, HCMV antiviral -68, Pf growth 96h inconclusive (no result: Shiga toxin inh, Cycloheximide cs)
CSCCC(NC(=O)c1ccco1)C(=O)N1CCCC(C(F)(F)F)C1 (centres undefined)	Pf growth 96h inconclusive (no result: Shiga toxin inh, Cycloheximide cs)
Oc1cc2c(cc1O)C1c3ccc(O)c(O)c3OCC1(O)C2 (centres undefined)	Pf growth 48h inconclusive, Pf growth 96h 2.6µM
O=C(Nc1ccc([N+](=O)[O-])cc1)c1ccccc1	Shiga toxin inh 73, Pf growth 96h inconclusive, Cycloheximide cs 47
CCCOC(=O)c1c(NC(=O)c2nc3ncccn3n2)sc(C(=O)OCC)c1C	none (no result: Pf growth 48h, Shiga toxin inh, Pf growth 96h, Cycloheximide cs)
Cc1nnc(C)n1/N=C/c1cccnc1	none (no result: Pf growth 96h)
O=C(Cc1ccc(Cl)cc1)Nc1ccc(SC(F)F)cc1	Shiga toxin inh 13, Cycloheximide cs 45
O=C(NCc1ccccc1F)c1cccc(NC(=O)N2CCSc3ncccc32)c1	HCMV antiviral active (no result: Pf growth 48h, Shiga toxin inh, Pf growth 96h, Cycloheximide cs)
Cc1cccc(C)c1OCC(=O)NC1CC1	Pf growth 48h 2.9µM
O=C(NCc1ccco1)c1ccc2[nH]c(=O)c(=O)[nH]c2c1	none
O=C(Nc1ccc(Cl)cc1)Nc1nnc(CSCc2ccc(Cl)cc2)s1	Pf growth 48h 4.15µM, HCMV antiviral -67.4, Pf growth 96h 8.28µM
Cc1ccc(OCCCC(=O)ON=C(N)c2ccccc2C)cc1	none (no result: Shiga toxin inh, Cycloheximide cs)
COCNc1nc(OCC#N)nc(N(C)C)n1	Pf growth 96h inconclusive
COc1cccc(CNC(=O)Nc2cccs2)c1	Shiga toxin inh 64, Pf growth 96h inconclusive, Cycloheximide cs 33
O=C(NCc1ccccn1)c1ccc(-c2ccccc2)cc1	Shiga toxin inh 64, Cycloheximide cs 36
O=C1CCC(C(=O)N2CCN(c3ccccc3)CC2)CN1CC1CCCCC1 (centres undefined)	Pf growth 48h inconclusive
Cc1cccc(NC(=O)c2nc[nH]c2C(=O)NCCCCNC(=O)c2[nH]cnc2C(=O)Nc2cccc(C)c2)c1	none (no result: Pf growth 48h, Shiga toxin inh, Pf growth 96h, Cycloheximide cs)
Nc1sc(-c2ccccc2)cc1C(=O)NCCc1c[nH]c2ccccc12	none (no result: Pf growth 48h, Shiga toxin inh, Pf growth 96h, Cycloheximide cs)
COCCNC(=O)c1[nH]c(C(F)(F)F)nc1-c1ccccc1	none (no result: Pf growth 48h, Shiga toxin inh, Pf growth 96h, Cycloheximide cs)
COc1cccc(-c2nc(-c3ccccc3)nc(N3CCN(C)CC3)c2C#N)c1	Pf growth 96h inconclusive

Compound activity from PubChem BioAssay.
